Assay outcomes: PubChem BioAssay, National Center for Advancing Translational Sciences (NCATS)
Shiga toxin inh: blocks Shiga toxin action in Vero cells; Vero cells, Shiga toxin protein synthesis inhibition reporter; inhibition, % at 38.7 µM; 9.2% of 290,000 active; AID 2315; in the data active = inhibition mostly above about 28%, no sharp cut-off; inactive = mostly below about 43%; note: 0% is about no effect
Pf growth 96h: P. falciparum growth inhibition at 96 hour, primary screen for plastid delayed-death inhibitors; Potency, µM (series often up to 28.7 µM), for the others: at the top dose activity change, negative = inhibition, actives largely listed as inhibitors; 6.9% of 320,000 active; P. falciparum luciferase reporter growth, 96 h; AID 504834; note: potency is the fitted concentration of half-maximal effect; % is set by controls: 0 for no effect and ±100 for the full control effect
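Infected RBCs, 2% Hct / 0.05% parasitemia final; luciferase-reporter P. falciparum; cpd 96 h, 37 C, 5% CO2; luciferase detection reagent; luminescence.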
LmPK inhibitor: inhibitors of Leishmania mexicana pyruvate kinase. Potency, µM (top dose mostly 57.5 µM), for inactives: at the highest dose activity change, negative = inhibition, usual class: inhibitors. purified LmPK, Kinase-Glo ATP luminescence, 1 h. Q27686. 0.37% of 290,000 active; note: potency is the fitted concentration of half-maximal effect; % is set by controls: 0 for no effect and ±100 for the full control effect
Target sequence (Q27686 whole entry, looked up): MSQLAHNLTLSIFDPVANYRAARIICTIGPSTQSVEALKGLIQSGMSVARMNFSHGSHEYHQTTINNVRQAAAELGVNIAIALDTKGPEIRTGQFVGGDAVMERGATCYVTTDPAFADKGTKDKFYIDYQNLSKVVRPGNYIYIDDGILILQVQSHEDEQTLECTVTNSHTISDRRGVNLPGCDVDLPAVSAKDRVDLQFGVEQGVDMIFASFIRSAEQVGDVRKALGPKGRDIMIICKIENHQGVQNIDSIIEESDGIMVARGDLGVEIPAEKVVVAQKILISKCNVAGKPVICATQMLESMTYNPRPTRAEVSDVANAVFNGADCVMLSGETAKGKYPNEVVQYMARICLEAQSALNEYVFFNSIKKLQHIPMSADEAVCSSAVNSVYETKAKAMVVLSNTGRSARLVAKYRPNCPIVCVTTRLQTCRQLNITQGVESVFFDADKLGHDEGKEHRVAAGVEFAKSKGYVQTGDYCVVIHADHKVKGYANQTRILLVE
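Purified LmPK (0.1 nM) converted ADP (0.1 mM) to ATP with PEP (0.5 mM) in imidazole buffer pH 7.2 with KCl and MgCl2, 1 h at room temperature. ATP was read by Kinase-Glo luminescence; data normalized to uninhibited and no-enzyme controls.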
Pf growth 48h: inhibits P. falciparum growth in the first generation, 48 h | P. falciparum luciferase growth in erythrocytes, 48 h | Potency, µM (top dose mostly 28.7 µM), for inactives: at the highest dose activity change, negative = inhibition, most hits filed as inhibitors | 5.9% of 310,000 active | AID 504832; note: potency is the fitted concentration of half-maximal effect; % is set by controls: 0 for no effect and ±100 for the full control effect
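Compounds are pin-transferred into medium, infected erythrocytes (2% hematocrit, 0.1% parasitemia final) are added, and plates sit one parasite generation at 37 C in 5% CO2. Detection reagent is then added and luminescence measured.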
CHX counter: counter-screen for Shiga toxin inhibitors: cycloheximide protein synthesis inhibition. max response, %. AID 2314. cell reporter, cycloheximide protein synthesis inhibition counterscreen. 12% of 300,000 active; in the data active = max response mostly above about 13%, no sharp cut-off; inactive = mostly below about 14%; note: read at 38.3 µM for the half of the compounds with a filed dose; 0% is about no effect
Active calls of the source: *; i = inactive; ? = inconclusive; nt = no result shown; + = active, no number; [ ] = another dose, or the depositor's remark. Sampled rows, rich in hits. Any-hit rate of the full collection: about 22%. Unless noted, calls come from the whole dose curve; as a rule, active = well fitted inhibition curve with a large enough effect; inconclusive = small, poorly fitted or top-dose-only effect, or another doubt; inactive = no such curve, though single readings can be large or run the other way.

SMILES | Shiga toxin inh | Pf growth 96h | LmPK inhibitor | Pf growth 48h | CHX counter
O=C(CN1CCNC(=O)C1)NCCc1ccc(Cl)cc1Cl | -7.7 | ? | 5.3% | -22.1% | -5.8
Cc1ccc(N(C(=O)Nc2ccccc2)C2=NCCC2)cc1 | 19.1 | -17.3% | 2.5% | -22.4% | 17.5*
Cn1c(CNc2ccc(Br)cc2)nc2ccccc21 | 114.0* | 17.7% | -6.2% | 34.1% | 39.7*
CC(=O)Nc1nnc(SCc2ccc(F)cc2)s1 | 23.1 | 40.3% | 3.6% | 48.7% | 39.0*
CCc1cc(=O)oc2cc(C)cc(OC(C)C(=O)NCCN3CCOCC3)c12 (configuration not stated) | 8.1 | ? | 1.6% | ? | -4.6
COC(=O)Cn1c(C)c(C#N)c2ccccc21 | -9.2 | -7.8% | 3.8% | 12.1% | -4.6
CCOc1ccccc1NC(=S)N1CCN(c2cccc(OC)c2)CC1 | -8.0 | ? | -1.8% | -26.5% | 0.5
O=C(OCC(=O)N1CCCc2ccccc21)c1ccccc1NCCO | nt | 7.0% | nt | ? | nt
O=c1/c(=C\c2cccnc2)sc2nc3ccccc3n12 | 127.2* | 2.6% | -2.0% | 60.4% | 31.3*
COc1cc2c(c(OC)c1OC)-c1ccc(OC)c(=O)cc1C(NC(C)=O)CC2 (configuration not stated) | -3.1 | 0.0% | -0.2% | 34.1% | -1.5
O=C(Cn1cc([N+](=O)[O-])nc1[N+](=O)[O-])N1CCN(c2ccccc2)CC1 | -6.2 | 20.3% | 6.4% | 0.738µM* | 7.9
CCOC(=O)Cc1csc(NS(=O)(=O)c2ccc([N+](=O)[O-])cc2)n1 | -16.3 | ? | 0.1% | -16.7% | -3.2
COc1cc(/C=N/NC(=O)c2cccnc2)ccc1OCC(=O)Nc1ccccc1Cl | 6.7 | ? | 10.5% | ? | 21.9
O=C(/C=C/c1ccccc1)Nc1ccc(Cl)cn1 | 111.6* | -20.5% | -4.1% | 104.2% | 33.0*
COc1cccc(-c2ccc(-c3noc(-c4ccccc4F)n3)c(OC)n2)c1 | 24.8 | 1.5% | 3.8% | 8.9% | 2.7
Cc1cccc(NC(=O)C(Cc2ccccc2)c2nn[nH]n2)c1C (configuration not stated) | nt | 8.28µM* | 5.1% | ? | 6.2
CC(C)c1cc(C(=O)NCCc2ccccc2)no1 | 72.1* | 0.0% | 0.1% | i | 46.9*
COc1cc(C(=O)N2CCc3ccccc32)ccc1OCc1c(C)noc1C | -4.9 | ? | 3.3% | ? | -2.2
CCc1c(C)sc(NC(=O)Cn2nc(C(F)(F)F)c3c2CCCC3)c1C#N | -12.5 | 16.3% | 3.1% | 20.4% | 0.8
COCCN(CC1CCCN(C2Cc3ccccc3C2)C1)C(=O)CCC(F)(F)F (configuration not stated) | 7.4 | 0.415µM* | 0.1% | 4.7% | -2.4
CCOC(=O)c1cnc(SC)nc1Sc1cc(Cl)ccc1Cl | -23.4 | 10.4µM* | 6.6% | ? | 8.1
Cc1ccc(/C=C/C(=O)Nc2ccccc2C(N)=O)cc1 | 63.5* | -19.8% | -17.3% | 265.2% | 45.9*
CCOC(=O)c1nc(Nc2ccc(N3CCC(C)CC3)cc2)c2ccccc2n1 | 26.9 | 33.2% | -1.1% | ? | 5.7
CN(C(=O)CSc1nc2ccccc2o1)C1CCCCC1 | nt | 137.1% | nt | 196.8% | nt
COc1ccc(-c2cc(C(=O)Nc3cccc(O)c3)no2)cc1 | 24.8 | 9.5% | ? | ? | -2.5
SMILES | Shiga toxin inh | Pf growth 96h | LmPK inhibitor | Pf growth 48h | CHX counter
Cc1ccc(Cl)cc1Nc1nc(-c2sc(NC(=O)C(C)(C)C)nc2C)cs1 | 6.2 | 5.22µM* | 1.2% | 8.28µM* | 13.6
O=c1c2ccccc2nc2n1CCN2Cc1ccc(Cl)cc1 | 37.6 | 2.33µM* | 0.7% | 2.08µM* | 32.8*
O=C(Nc1ccc2c(c1)OCO2)c1cccc(F)c1 | 75.1* | nt | ? | 118.2% | 34.3*
CCN(CC)S(=O)(=O)c1cc(C(=O)OCC(=O)Nc2cccc(S(=O)(=O)N(C)C)c2)ccc1F | -12.7 | ? | 9.1% | -7.8% | 7.0
OCCC1CN(CC2CC2)CCN1Cc1ccc(F)c(F)c1 (configuration not stated) | -4.5 | 13.1µM* | 2.4% | 35.2% | 0.9
CCN(CCNCC(O)COCc1ccc(Cl)cc1)c1cccc(C)c1 (configuration not stated) | -6.6 | ? | -1.4% | 8.28µM* | -3.4
CC(Sc1nnnn1-c1ccccc1)C(=O)Nc1ccc(Cl)cn1 (configuration not stated) | -0.4 | -23.2% | 5.1% | ? | -2.5
O=C(CSc1nc2ccccc2c(=O)[nH]1)Nc1ccccc1C(F)(F)F | 14.8 | ? | -12.2% | 13.5% | -7.6
COc1ccc(NC(=O)CN2C(=O)C(C)Oc3ccccc32)cc1OC (configuration not stated) | nt | ? | 7.2% | 11.7% | -1.5
O=C(COC(=O)CCCN1C(=O)c2cccc3cccc(c23)C1=O)Nc1cccc(C(F)(F)F)c1 | -8.7 | 5.8% | 1.8% | 2.3% | 0.8
Cc1ccccc1/C=N\NC(=O)c1ccc(Cn2cccn2)o1 | 31.8 | 41.0% | -4.2% | 28.5% | 4.6
O=C(/C=N/O)Nc1ccc2sc3ccccc3c2c1 | 70.7* | 2.6% | 1.2% | 36.5% | 53.8*
